Shown are actives, neighbours in structure and some others; about 2% of the full set was active somewhere.
PG9 binder = PG9 antibody binding by small molecule; TR-FRET gp120-PG9 antibody binding; inhibition, % at 6.7 µM; 0.43% of 360,000 active; AID 624416; in the data active = inhibition above about 8.5%
VLA-4 inh = inhibition in a human VLA-4 binding assay; P13612; VLA-4 expressing cells, ligand binding flow cytometry; inhibition, % (about 7 µM as worked out from the volumes in the protocol); 0.2% of 330,000 active; AID 2557; in the data active = inhibition above about 50%
ABCB6 inh 2 = inhibitors of human ABC transporter ABCB6; K562-ABCB6 porphyrin accumulation, flow cytometry, 1 h; hits give low values; fluorescence ratio to DMSO, % at 10 µM; 0.19% of 360,000 active; AID 602162;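 active = fluorescence ratio to DMSO below 75%, the collection mean minus 3 SD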;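 also: signal is porphyrin accumulated inside mitochondria; 100% equals median channel fluorescence of DMSO control wells; lower ratio means ABCB6 inhibition with less porphyrin fluorescence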
Granule exo inh = blocks lytic granule exocytosis. TALL-104 LAMP-1 surface exposure, flow cytometry; cells stimulated with thapsigargin and PMA. inhibition, % at 10 µM. 0.66% of 360,000 active. AID 651702;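 active = inhibition above about 55%, limit read from the data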
NR1D1 modulator = modulators of human Rev-erb alpha DNA binding; Rev-erbα–FITC-DNA binding, fluorescence polarization, 90 min; activity, % at 10 µM; 0.79% of 370,000 active; AID 1259318;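 active = activity above about 14%, limit read from the data; passing the limit was not always enough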;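 also: 0% = DMSO wells with 35 nM protein and 100% = DMSO wells with 750 nM protein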
Target sequence (P20393 whole entry, looked up): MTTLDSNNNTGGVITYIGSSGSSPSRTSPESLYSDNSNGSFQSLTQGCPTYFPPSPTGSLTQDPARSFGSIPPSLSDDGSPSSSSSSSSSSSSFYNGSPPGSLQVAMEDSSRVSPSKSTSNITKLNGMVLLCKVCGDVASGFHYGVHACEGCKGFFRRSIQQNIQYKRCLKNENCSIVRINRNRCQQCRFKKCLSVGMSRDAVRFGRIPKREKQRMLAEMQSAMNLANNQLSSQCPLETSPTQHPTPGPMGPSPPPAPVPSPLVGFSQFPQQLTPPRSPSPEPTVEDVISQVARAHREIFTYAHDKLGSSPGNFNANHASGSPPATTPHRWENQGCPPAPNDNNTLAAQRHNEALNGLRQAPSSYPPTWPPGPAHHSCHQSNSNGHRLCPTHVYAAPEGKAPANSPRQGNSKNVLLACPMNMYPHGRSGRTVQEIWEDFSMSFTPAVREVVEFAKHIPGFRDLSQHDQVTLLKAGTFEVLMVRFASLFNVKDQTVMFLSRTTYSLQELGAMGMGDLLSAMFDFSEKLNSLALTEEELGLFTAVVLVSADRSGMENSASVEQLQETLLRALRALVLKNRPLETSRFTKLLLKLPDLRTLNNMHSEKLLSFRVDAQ
The depositor's hits bear a star; i = inactive; x = no result given.

SMILES	PG9 binder	VLA-4 inh	ABCB6 inh 2	Granule exo inh	NR1D1 modulator
Cc1ccc(C)c(NNC(N)=S)c1	-2	19	100	1	3
O=C(O[C@H]1CC[C@@]23CCCN2C(=O)CCC[C@H]3C1)N1CCN(c2ccccc2)CC1	x	x	x	x	1
COC1=CC(=O)C=C(OC)C1=O	-1	x	99	78*	-4
O=C(Nc1ccc(Cl)c(S(=O)(=O)N2CCOCC2)c1)c1ccc(OCC2CCCO2)cc1 (stereo not drawn)	x	2	98	94*	x
COC(=O)c1ccc(NC(=O)CNC(=O)c2sc3ccccc3c2Cl)cc1	0	1	103	-1	12
CCCCN1/C(=C/c2ccc3ccccc3[n+]2CC)Sc2ccccc21	x	x	i	74*	x
CCOC(=O)CN1C(=O)S/C(=C/c2ccc(N3CCCCC3)o2)C1=O	-3	-12	101	10	1
CCC(=O)N1CCN(c2nnc(-c3ccccc3)c3ccccc23)CC1	-2	13	100	-8	-6
Cc1ccc(S(=O)(=O)N(C(=O)c2ccncc2)c2ccc(OC(=O)c3ccncc3)c3ccccc23)c(C)c1	x	-1	100	100*	x
COc1ccc(-c2csc(NC(=O)c3cccc(N4C(=O)CCC4=O)c3)n2)cc1C	0	12	96	24	10
CCc1ccc2c(c1)Sc1ccccc1CC2N1CCN(C)CC1 (stereo not drawn)	-1	18	97	58*	-5
O=C(/C=C\c1ccc(-c2ccccc2)o1)c1ccccc1	1	19	101	86*	1
COc1ccc(CN2C/C(=C/C3=CCCCC3)N(C(=O)OCc3ccccc3)C2=N)c(OC)c1	x	x	x	x	2
COCCCN1C(=O)[C@H](CC(=O)NCc2cccs2)[C@]2(C(=O)OC)CCCCC=C12	x	x	x	x	-9
Cc1ccccc1/C=N/Nc1ccnc2cc(Cl)ccc12	1	14	94	76*	-6
O=C1C=C(c2c(O)ccc3ccccc23)c2ccccc2C1=O	2	x	129	104*	8
Cc1ccc(NC(=O)C2=CC=CN3CCS(=O)(=O)N=C23)cc1	0	-1	98	-4	-3
CC1(C)CC(Nc2ccc(Nc3ccccc3)cc2)CC(C)(C)N1	-16	5	99	83*	1
O=[N+]([O-])c1cccc(OCCCN2CCC(Cc3ccccc3)CC2)c1	0	12	97	86*	-1
N=C1S/C(=C\c2ccc(-c3cccc(Cl)c3)o2)C(=O)N1c1nccs1	-1	20	121	73*	-32
COc1ccc(-c2nnc3ccc(SCC(N)=O)nn23)cc1OC	0	6	98	2	-4
Cc1ccc(S(=O)(=O)n2nc(OC(=O)c3c(F)cccc3Cl)cc2N)cc1	-2	2	80	78*	0
O=C1C[C@@H](c2ccccc2)N=C2N(Cc3ccc4c(c3)OCO4)C/C(=C/c3ccccc3)N12	x	x	x	x	6
CCN1C(=O)c2cccc3c(Cl)ccc1c23	-2	10	101	7	3
COC(=O)[C@@H]1N=C(c2ccc(OC)cc2)O[C@]12C(=O)N(Cc1cn(Cc3ccccc3)nn1)c1cccc(Cl)c12	x	x	x	x	3
SMILES	PG9 binder	VLA-4 inh	ABCB6 inh 2	Granule exo inh	NR1D1 modulator
COc1cc2c(cc1OC)C1=C(C#N)CC/C(=N\S(=O)(=O)c3cccc(Cl)c3)N1CC2	0	5	73*	0	-1
CCOc1ccc(/C=C(\C#N)C(=O)c2c(C)[nH]c3ccccc23)cc1OC	2	13	92	-1	2
O=c1n(S(=O)(=O)c2cccc3cccnc23)c2ccccc2n1S(=O)(=O)c1cccc2cccnc12	x	18	99	68*	1
Cc1cccc(NC(=O)Cn2c(=O)oc3ccccc32)n1	-3	-1	101	0	-7
CC(=O)CC[C@@H]1CC[C@]2(CCCN(C(=O)C3CCCC3)C2)O1	x	x	x	x	6
O=S1(=O)C=CCN1Cc1cn(Cc2cccc(C(F)(F)F)c2)nn1	x	x	x	x	-2
O=C(/C(=C/c1ccc(Cl)cc1)c1nc2ccccc2[nH]1)c1cccs1	x	18	109	96*	x
CC1OC(CC(=O)O)CC2=C1C(=O)c1c(O)cccc1C2=O (stereo not drawn)	13*	x	85	88*	-2
Cc1ccccc1OCc1nnc(SCC(=O)Nc2ccc3nc(SCC(=O)NC(C)(C)C)sc3c2)n1C	1	7	101	77*	-3
O=C(c1cc(-c2ccc(Cl)cc2)nc2ccccc12)N1CCN(c2ncccn2)CC1	x	x	x	x	0
O=C(NCc1cccnc1)/C(=C\c1ccc(-c2cccc(Cl)c2)o1)S(=O)(=O)c1ccccc1	0	32	90	90*	1
Nc1ncnc2c1ncn2C1O[C@H](COP(=O)(O)O)[C@@H](O)[C@H]1O (stereo partly drawn)	x	x	x	x	4
O=C(Nc1ccc(C(O)(C(F)(F)F)C(F)(F)F)cc1)c1ccc(Cl)c([N+](=O)[O-])c1	-2	15	102	64*	1
CN(C)CCN(C(=O)/C=C/c1cccs1)c1nc2c(F)cc(F)cc2s1	0	0	104	65*	-7
CCN1CCN(CCCNC(=O)c2ccc(/C=C3/Sc4ccccc4N(Cc4ccccc4F)C3=O)cc2)CC1	1	3	101	70*	-1
O=S1(=O)C=CCN1Cc1cn(Cc2ccc(F)cc2)nn1	x	x	x	x	1
Cc1cc2oc(C(=O)N(Cc3ccccc3)c3ccccn3)cc(=O)c2cc1Cl	3	7	98	57*	-6
COC(=O)[C@]12C[C@H](CC(=O)NCc3cccs3)C(=O)N(Cc3cccc4ccccc34)C1=C[C@H](COCc1ccccc1)O[C@@H]2C	x	x	x	x	0
CCN(CC)CCC(=O)Nc1cccc2c1C(=O)c1ccccc1C2=O	-1	-7	100	56*	7
O=C(Cc1csc(Nc2nc(=S)[nH]c3ccccc23)n1)NCCCN1CCN(c2ccccc2F)CC1	-1	0	77	84*	-1
O=C1CC[C@@H]2CC3(C[C@@H]4CCN1[C@H]24)Nc1cc(Cl)ccc1NC3=NC1CCCCC1 (stereo partly drawn)	0	x	106	44	-6
O=Nc1c(-c2cccc([N+](=O)[O-])c2)nc2ncccn12	-10	0	105	74*	-2
O=S1(=O)CCC(NC(=S)Nc2ccc(Cl)cc2)C1 (stereo not drawn)	-2	12	73*	3	3
O=C(NCc1cccnc1)/C(=C/c1ccc(-c2cccc(Cl)c2)o1)S(=O)(=O)c1ccccc1	-1	7	88	7	4
COC(=O)c1ccc(N)c2c(N)ccc(C(=O)OC)c12	-13	x	x	x	-7
Cc1ccc(NC(=O)COC(=O)CCC(=O)c2cccs2)c(Br)c1	-2	3	94	75*	3
